The nature of assay [1]: qHTS assay for small molecule agonists of the p53 signaling pathway (AID 651631; calls by dose curve; further: nearly all actives have a fitted effect of over 15% in size; further: potency means the concentration at half of the fitted maximal effect). Summed up: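 HCT-116 p53RE-bla reporter line, 16 h compound treatment at 37 °C, then fluorescence after 2 h with B/G FRET substrate.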
Background: In qHTS, concentration-response curves come from the screen itself.

The nature of assay [2]: qHTS assay for small molecules that induce genotoxicity in human embryonic kidney cells expressing luciferase-tagged ATAD5 (AID 651632). Further: nearly all actives have a fitted effect of over 15% in size. Summed up:
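Concentration-response screen for ATAD5 upregulation in HEK293T luciferase reporter cells; 16 hr treatment at 37C, then luminescence after 30 min with Amplite at room temperature.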

Assay [3] can be described thus: qHTS assay for small molecule agonists of the p53 signaling pathway - cell viability (AID 651633; calls by dose curve; further: nearly all actives have a fitted effect of over 30% in size; further: potency means the concentration at half of the fitted maximal effect;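 on activity change, negative = cytotoxicity: p53RE-bla HCT reporter cells with a stable beta-lactamase p53 reporter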). Summed up: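 Viability counter-read: CellTiter-Glo luminescence (30 min, room temperature) in the same p53RE-bla plates. These plates had been exposed to compounds for 16 h at 37 C.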
Assay [4] is described as follows: qHTS assay for small molecules that induce genotoxicity in human embryonic kidney cells expressing luciferase-tagged ATAD5 - cell viability (AID 651634; calls by dose curve; further: nearly all actives have a fitted effect of over 25% in size; further: potency means the concentration at half of the fitted maximal effect). Summed up:
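15.5 hr compound or vehicle exposure of HEK293T cells expressing luciferase-tagged ATAD5 at 37C; live-cell protease activity is read by fluorescence after 30 min of CellTiter-Fluor.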

Assay [5] in a line: qHTS assay for small molecule disruptors of the mitochondrial membrane potential (AID 720635). Further: potency means the concentration at half of the fitted maximal effect. Summed up:
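Mitochondrial membrane potential tracked with Mito-MPS dye, red aggregates (ex 540/em 590 nm) against green monomers (ex 490/em 535 nm). Compound treatment 1 hr at 37C, dye 30 min in HepG2.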

A short description of assay [6]: qHTS assay to test for compound auto fluorescence at 590 nm (red) in HepG2 cells (AID 720674). Summed up:
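1 hr compound incubation on HepG2 cells, 37 C, 5% CO2; plate read ex 540 nm / em 590 nm; intensities reported as Rose Bengal sodium equivalents.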

A short description of assay [7]: qHTS assay to test for compound auto fluorescence at 535 nm (green) in HepG2 cells (AID 720675).
The nature of assay [8]: qHTS assay to test for compound auto fluorescence at 460 nm (blue) in HEK293 cells (AID 720678). Summed up: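 HEK293 cells (2,000 per well, medium with 10% dialyzed FBS) attached for 4-5 hr at 37C, then received compound and stood overnight at 37C, 5% CO2. Blue fluorescence was read at Ex/Em 405/460 nm and expressed relative to triamterene.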
Assay [9] in a line: qHTS assay to test for compound auto fluorescence at 590 nm (red) in HEK293 cells (AID 720679). Summed up: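 HEK293 cells (2,000/well, medium with 10% dialyzed FBS) attached for 4-5 hr at 37C, received 23 nL compound and were incubated overnight at 37C, 5% CO2. Red fluorescence was then read at 540/590nm Ex/Em, referenced to Rose Bengal sodium.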
Assay [10] can be described thus: qHTS assay to test for compound auto fluorescence at 535 nm (green) in HEK293 cells (AID 720680).
A short description of assay [11]: qHTS assay to test for compound auto fluorescence at 460 nm (blue) in HEK293 cell free culture (AID 720681). Summed up: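 Blue fluorescence (Ex 405/Em 460 nm, triamterene-equivalent) was read immediately after pin transfer of compound or DMSO into medium (DMEM, 10% FBS) without cells.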
The nature of assay [12]: qHTS assay to test for compound auto fluorescence at 535 nm (green) in HEK293 cell free culture (AID 720682). Summed up: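 Steps: dispense DMEM/10% FBS into empty wells; pin in compound or DMSO; measure fluorescence at 485/535 nm. Values are fluorescein equivalents.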
Assay [13] can be described thus: qHTS assay to test for compound auto fluorescence at 460 nm (blue) in HepG2 cell free culture (AID 720685). Summed up:
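Cell-free plates of MEM plus 10% FBS received 23 nL compound or DMSO vehicle; blue-channel (405/460 nm) intensity scored against triamterene as reference fluorophore.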

Assay [14] can be described thus: qHTS assay to test for compound auto fluorescence at 535 nm (green) in HepG2 cell free culture (AID 720686).
A short description of assay [15]: qHTS assay to test for compound auto fluorescence at 460 nm (blue) in HepG2 cells (AID 720687). Summed up:
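Blue-channel autofluorescence (Ex/Em 405/460 nm, triamterene-equivalent) was measured after 1 hr compound exposure at 37 C, 5% CO2. Cells were HepG2, plated overnight at 37 C in MEM plus 10% FBS.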

Assay [16] deals with Glucocorticoid receptor (Homo sapiens) (UniProt P04150). The experiment in a line: qHTS assay to identify small molecule agonists of the glucocorticoid receptor (GR) signaling pathway (AID 720691; active means well fitted activation curve with a large enough effect in the signal ratio in the repeat runs, not every such curve was filed as active; the % refers to the signal ratio). Conditions: GR-bla HeLa, beta-lactamase reporter ratio, 18 h; activation: at 62.4 µM (top of the series). Summed up: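 Measures GR pathway activation through a GRE-beta-lactamase reporter stably integrated in HeLa cells, with 18 h compound treatment at 37 C and fluorescence detection using a FRET substrate.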
Glucocorticoid receptor (Homo sapiens), sequence (P04150 whole entry, looked up): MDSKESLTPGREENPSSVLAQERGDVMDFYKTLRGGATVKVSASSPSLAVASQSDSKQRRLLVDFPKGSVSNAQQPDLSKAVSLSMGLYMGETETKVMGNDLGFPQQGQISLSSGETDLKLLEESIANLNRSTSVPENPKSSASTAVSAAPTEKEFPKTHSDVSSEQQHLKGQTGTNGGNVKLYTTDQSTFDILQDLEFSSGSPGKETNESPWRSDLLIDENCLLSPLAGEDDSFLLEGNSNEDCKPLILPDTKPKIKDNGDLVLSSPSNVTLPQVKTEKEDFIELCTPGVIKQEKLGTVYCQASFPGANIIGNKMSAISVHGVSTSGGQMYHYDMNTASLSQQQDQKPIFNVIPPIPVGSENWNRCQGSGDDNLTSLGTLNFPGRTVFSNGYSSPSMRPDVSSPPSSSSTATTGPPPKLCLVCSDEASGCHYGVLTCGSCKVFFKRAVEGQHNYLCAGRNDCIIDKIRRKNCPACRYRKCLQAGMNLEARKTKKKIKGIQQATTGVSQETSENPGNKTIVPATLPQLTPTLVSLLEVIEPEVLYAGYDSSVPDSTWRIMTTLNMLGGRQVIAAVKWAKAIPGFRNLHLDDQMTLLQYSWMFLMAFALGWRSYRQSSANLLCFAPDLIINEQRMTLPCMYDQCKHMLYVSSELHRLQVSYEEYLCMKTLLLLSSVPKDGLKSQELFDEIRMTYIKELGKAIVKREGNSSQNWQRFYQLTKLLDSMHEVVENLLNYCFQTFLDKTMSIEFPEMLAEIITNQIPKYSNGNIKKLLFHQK

Assay [17] in a line: qHTS assay for small molecule disruptors of the mitochondrial membrane potential - cell viability (AID 720634; calls by dose curve;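 further: human HepG2 liver cancer cells; nearly all actives have a fitted effect of over 20% in size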). Summed up:
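In this qHTS format, HepG2 cells plated overnight were pinned with compound, incubated 1 hr, and assayed for ATP luminescence with CellTiter-Glo after m-MPI dye addition.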

The nature of assay [18]: qHTS assay to test for compound auto fluorescence at 590 nm (red) in HEK293 cell free culture (AID 720683). Summed up:
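Red-channel autofluorescence of compounds in culture medium (DMEM, 10% FBS), no cells, measured at 540/590 nm. Rose Bengal sodium is the reference fluorophore for equivalence.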

Assay [19] is described as follows: qHTS assay to test for compound auto fluorescence at 590 nm (red) in HepG2 cell free culture (AID 720684). Summed up: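 Cell-free; medium MEM + 10% FBS; compound or DMSO added by pintool; read Ex 540/Em 590 nm; Rose Bengal sodium as red reference fluorophore.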
For assay [20], the target named is Glucocorticoid receptor (Homo sapiens) (UniProt P04150). The assay can be described thus: qHTS assay to identify small molecule antagonists of the glucocorticoid receptor (GR) signaling pathway (AID 720692; active means well fitted inhibition curve with a large enough effect in the signal ratio in the repeat runs, not every such curve was filed as active; the % refers to the signal ratio). Summed up: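 Tox21 10K library screened in concentration-response for blockade of dexamethasone (5 nM final)-induced GRE-bla reporter activity in HeLa cells; 18 h treatment, fluorescence read.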

Values without a mark were called inactive. Inconclusive results are not listed. The source made the active and inactive calls. Unless noted, the call rests on the fitted dose curve; in most records, active means well fitted curve in the direction sought with a large enough effect in the repeat runs; inconclusive means weak or mixed curves; inactive means no such curve, though single readings can be large; an effect the other way counts as inactive or inconclusive.
On the % scale 0 is the no-effect control and ±100 the full control effect.

Regarding `C[C@H]1[C@H](c2ccc(Cl)cc2)SC(=O)N1C(=O)NC1CCCCC1`, the Potency entry in [1], in assay [2], in assay [3], in [4], in assay [7] and in assay [8] was “inactive” in each case. Besides, the Potency entry in assay [11], in assay [13], in [14], in assay [15] and in [16] was “inactive” throughout. For the same molecule, the Potency in [5] is 15.4 µM (active). In addition, the molecule was called inactive in [6], in [9], in assay [10] and in assay [12].
Take `NC(=O)C(Cl)Cl`: the Potency entry in assay [1], in [2], in assay [3], in [4], in assay [17] and in assay [5] was “inactive” each time. For the same molecule, the Potency entry in assay [7], in assay [11], in [13], in assay [14], in assay [15] and in assay [20] was “inactive” each time. Besides, the result in assay [6], in assay [9], in assay [10], in assay [18] and in [19] was inactive.
As for `CCCCC/C=C\C/C=C\C/C=C\C/C=C\CCCC(=O)NCC(=O)O`, the activation was -5.49% [at 8.3 µM] in assay [1], -2.3% [at 8.08 µM] in assay [2] and 0.54% [at 6.9 µM] in [16]. Further, the activity change, negative = cytotoxicity was -17.5% [at 8.08 µM] in assay [3] and -7.39% [at 8.08 µM] in assay [17]. In addition, the activity, negative = cytotoxicity in [4] was 5.25% [at 8.08 µM]. Moreover, the fluorescence, relative to Rose Bengal in assay [6] is -0.484% [at 3.72 µM]. Also, the figures for the fluorescence, % of fluorescein control in assay [7] and in [14] were 0.165% [at 3.72 µM] and 0.0024% [at 3.72 µM], respectively. The fluorescence, % of triamterene in assay [8] is -0.0359% [at 3.72 µM]. Besides, the fluorescence, % of fluorescent control in [9] is 0.123% [at 3.72 µM]; in assay [11], -0.0427% [at 3.72 µM]; in assay [18], 0.173% [at 3.72 µM]; in [13], -0.0542% [at 3.72 µM]; in assay [15], -0.108% [at 3.72 µM]. For the same molecule, the fluorescence, % of fluorescein in assay [10] is -0.212% [at 3.72 µM]. Also, the activity change in [12] is 0.0424% [at 3.72 µM]. Moreover, the activity change, negative = inhibition in [20] was 22.5% [at 7.04 µM].
For `[Cl][Hg][c]1ccccc1`, the Potency in assay [1] is 6.11 µM (active); in assay [3], 1.93 µM (active); in assay [4], 19.3 µM (active); in assay [5] it was 6.11 µM (active). The Potency entry in [2], in [7], in assay [8], in [11], in assay [13] and in [14] was “inactive” in each case. Moreover, in assay [15], the Potency result is “inactive”. The molecule was called inactive in assay [6], in assay [9], in assay [10], in assay [12], in [18] and in assay [19].
As to `CCC1COC(Cn2cncn2)(c2ccc(Cl)cc2Cl)O1` (configuration not stated), the Potency entry in assay [1], in assay [2], in [3], in assay [4], in assay [17] and in assay [7] was “inactive” each time. Further, the Potency result in [11], in assay [13], in assay [14], in assay [15], in [16] and in assay [20] was “inactive” each time. The outcome in assay [9], in assay [10], in assay [12] and in assay [19] was inactive.
Take `CC(Cc1ccc2c(c1)OCO2)NO` (configuration not stated): the Potency entry in assay [1], in assay [2], in assay [3], in assay [4], in assay [17] and in [7] was “inactive” each time. The Potency entry in assay [8], in assay [11], in [13], in assay [14], in assay [15] and in assay [16] was “inactive” in each case. In addition, the molecule was called inactive in assay [6], in [9], in assay [10], in assay [12] and in assay [19].
Regarding `COC(=O)c1ccccc1S(=O)(=O)NC(=O)Nc1nc(C)nc(OC)n1`, the Potency result in assay [1], in assay [2], in assay [3], in assay [4], in [17] and in assay [7] was “inactive” throughout. For the same molecule, the Potency result in assay [8], in assay [11], in assay [13], in [14] and in assay [15] was “inactive” each time. Also, the result in [6], in assay [9], in assay [10], in [12] and in assay [19] was inactive.

These data come from PubChem BioAssay (Tox21).
